Set-up in all cases: scale not given: direction of the effect not stated beside the values
In assay [1] the target is Protein translocase subunit SecA (Escherichia coli (strain K12)) (UniProt P10408). The assay can be described thus: Assay to Identify E. coli SecA ATPase Inhibitors. The assay is classed as functional. The note with it: 30 µM.
Assay [2] concerns the target T1, Ubiquitin-activating enzyme e1, putative (Leishmania donovani (strain BPK282A1)) (UniProt E9BSI1).
T1 sequence (whole entry): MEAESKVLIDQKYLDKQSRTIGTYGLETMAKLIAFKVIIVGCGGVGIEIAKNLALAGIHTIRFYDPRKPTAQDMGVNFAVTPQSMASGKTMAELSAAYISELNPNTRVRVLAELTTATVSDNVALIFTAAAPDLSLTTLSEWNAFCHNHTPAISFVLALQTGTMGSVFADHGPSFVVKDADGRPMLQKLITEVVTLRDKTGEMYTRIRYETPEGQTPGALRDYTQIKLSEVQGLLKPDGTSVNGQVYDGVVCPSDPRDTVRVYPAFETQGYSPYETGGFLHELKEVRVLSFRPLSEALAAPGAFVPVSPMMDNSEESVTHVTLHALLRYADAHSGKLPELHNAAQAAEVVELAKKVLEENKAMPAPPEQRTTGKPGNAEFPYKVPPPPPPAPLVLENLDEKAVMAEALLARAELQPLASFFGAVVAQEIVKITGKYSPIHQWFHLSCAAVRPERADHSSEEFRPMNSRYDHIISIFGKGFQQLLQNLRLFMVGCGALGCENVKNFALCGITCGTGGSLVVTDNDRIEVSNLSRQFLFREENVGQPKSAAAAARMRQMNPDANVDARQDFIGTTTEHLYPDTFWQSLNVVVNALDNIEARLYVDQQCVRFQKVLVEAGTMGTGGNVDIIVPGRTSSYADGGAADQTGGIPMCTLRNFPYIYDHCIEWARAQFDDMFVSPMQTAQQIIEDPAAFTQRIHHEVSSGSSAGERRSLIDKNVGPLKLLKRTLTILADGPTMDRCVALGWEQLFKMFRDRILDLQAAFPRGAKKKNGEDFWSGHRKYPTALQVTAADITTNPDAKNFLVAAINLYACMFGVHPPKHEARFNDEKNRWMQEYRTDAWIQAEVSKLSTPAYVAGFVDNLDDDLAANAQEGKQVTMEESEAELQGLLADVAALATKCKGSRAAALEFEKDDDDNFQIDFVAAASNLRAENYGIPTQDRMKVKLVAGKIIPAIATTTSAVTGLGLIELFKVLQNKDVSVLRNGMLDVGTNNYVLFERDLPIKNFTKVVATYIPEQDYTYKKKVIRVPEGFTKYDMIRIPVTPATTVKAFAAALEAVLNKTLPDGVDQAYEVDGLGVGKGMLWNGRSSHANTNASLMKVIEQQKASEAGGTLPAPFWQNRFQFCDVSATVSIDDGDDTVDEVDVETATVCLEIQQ
Nature of the assay: Leishmania donovani Ubiquitin Activating Enzyme (LdE1). The assay is classed as functional. Conditions: 30 µM.

For assay [3], the target named is AMP-activated protein kinase, AMPK (Homo sapiens) (UniProt P54646+O43741+P54619+Q9UGJ0+Q9Y478+Q13131+Q9UGI9). The assay can be described thus: AMP-dependent Kinase enzyme assay. An in vitro enzyme assay that detects ADP turnover that is directly proportional to AMPK activity. This uses naive AMPK that is activated during the assay with MK-8722. Conditions: 30 µM. Type of assay: functional.

Assay [4] addresses Sialic acid-binding Ig-like lectin 9 (Homo sapiens) (UniProt Q9Y336). The assay can be described thus: Hs-Siglec9 ALPHAscreen SOP 20170721. The note with it: 10 µM.
The next assay deals with Trypanosoma cruzi. The assay can be described thus: Trypanosoma cruzi phosphomannomutase and mannose-1-phosphate guanylyltransferase assay. The assay is classed as functional. The note with it: 10 µM.
The target of assay [5] is T2, Arginase-2, mitochondrial (Homo sapiens) (UniProt P78540).
T2 sequence (whole entry): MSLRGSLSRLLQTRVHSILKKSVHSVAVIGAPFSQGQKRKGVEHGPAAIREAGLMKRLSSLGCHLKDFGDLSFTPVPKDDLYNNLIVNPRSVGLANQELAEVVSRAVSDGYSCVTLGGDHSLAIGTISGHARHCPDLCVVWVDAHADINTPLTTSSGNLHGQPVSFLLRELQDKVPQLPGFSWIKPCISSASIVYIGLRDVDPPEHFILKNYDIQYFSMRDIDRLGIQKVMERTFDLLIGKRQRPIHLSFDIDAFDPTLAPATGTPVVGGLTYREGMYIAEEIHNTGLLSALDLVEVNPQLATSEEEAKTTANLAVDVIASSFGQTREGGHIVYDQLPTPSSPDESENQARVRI
Nature of the assay: in vitro enzyme assay to detect the production of urea directly proportional to the activity of Arginase II. Also: in the data most compounds retested in dose-response had high values. The assay is classed as functional. The note with it: 33.3 µM.

The target of assay [6] is T3, Proteasome subunit beta (Trypanosoma cruzi) (UniProt O96673).
T3 sequence (whole entry): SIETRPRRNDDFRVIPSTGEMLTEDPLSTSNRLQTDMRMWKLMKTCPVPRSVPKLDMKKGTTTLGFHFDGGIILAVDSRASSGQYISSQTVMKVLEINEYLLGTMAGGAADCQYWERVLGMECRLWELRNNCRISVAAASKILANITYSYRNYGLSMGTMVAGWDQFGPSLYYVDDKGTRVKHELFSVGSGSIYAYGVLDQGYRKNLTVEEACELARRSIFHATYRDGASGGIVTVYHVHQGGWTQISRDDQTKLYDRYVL
Nature of the assay: Trypanosoma cruzi proteasome chymotrypsin-like activity (TcProtChymo) assay. Also: in the data most compounds retested in dose-response had high values. The assay is classed as functional. The note with it: 9.37 µM.

For the next assay, the species on record is Homo sapiens. Nature of the assay: To identify inhibition of the IFN signalling (Jak-Stat) pathway via expression of an eGFP reporter gene under the control of an IFN-stimulated response element (ISRE) containing MxA promoter. The assay is classed as functional. The note with it: 30 µM. (In general: A reporter such as luciferase makes a cellular process visible.)

In assay [7] the target is T4, Tyrosyl-tRNA synthetase, putative (Trypanosoma cruzi (strain CL Brener)) (UniProt Q4DSP6).
T4 sequence (whole entry): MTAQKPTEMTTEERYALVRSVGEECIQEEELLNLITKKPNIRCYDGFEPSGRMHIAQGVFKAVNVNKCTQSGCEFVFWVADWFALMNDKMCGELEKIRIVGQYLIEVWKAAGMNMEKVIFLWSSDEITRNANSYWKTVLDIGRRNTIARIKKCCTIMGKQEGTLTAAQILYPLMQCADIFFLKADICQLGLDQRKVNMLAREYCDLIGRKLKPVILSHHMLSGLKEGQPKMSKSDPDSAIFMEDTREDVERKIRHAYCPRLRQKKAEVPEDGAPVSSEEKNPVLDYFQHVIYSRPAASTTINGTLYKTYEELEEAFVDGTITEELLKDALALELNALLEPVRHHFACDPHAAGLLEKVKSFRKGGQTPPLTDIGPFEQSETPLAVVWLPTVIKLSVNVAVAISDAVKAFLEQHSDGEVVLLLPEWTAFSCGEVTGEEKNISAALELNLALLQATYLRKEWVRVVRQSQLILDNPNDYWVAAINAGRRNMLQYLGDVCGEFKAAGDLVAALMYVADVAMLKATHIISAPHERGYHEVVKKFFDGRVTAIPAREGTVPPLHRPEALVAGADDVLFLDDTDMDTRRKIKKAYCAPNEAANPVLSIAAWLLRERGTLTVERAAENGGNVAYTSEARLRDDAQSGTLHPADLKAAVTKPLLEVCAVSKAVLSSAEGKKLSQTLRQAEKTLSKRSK
Nature of the assay: Trypanosoma cruzi tyrosyl tRNA synthetase (TcYRS) _High Tyrosine SOP. Also: in the data most compounds retested in dose-response had high values. Type of assay: functional. The note with it: 30 µM.

Assay [8] has as its target T4, Tyrosyl-tRNA synthetase, putative (Trypanosoma cruzi (strain CL Brener)). Nature of the assay: Trypanosoma cruzi tyrosyl tRNA synthetase (TcYRS) SOP. The assay is classed as functional. Conditions: 30 µM.
Assay [9] concerns the target Chromo domain-containing protein 1 (Saccharomyces cerevisiae (strain ATCC 204508 / S288c) (Baker's yeast)) (UniProt P32657). The assay can be described thus: ScCHD-1 Enzyme Inhibition Assay. Also: in the data most compounds retested in dose-response had high values. Type of assay: functional. Conditions: 30 µM.

For some of these results: Entries with a potency or affinity are not part of this list.

Drawing on ChEMBL document CHEMBL3988442, “University of Dundee, Small-Polar-MMV Screening Library” (2021), this text covers Percent Effect for eight compounds.

Sequence of Sialic acid-binding Ig-like lectin 9 (Homo sapiens) (Q9Y336 whole entry): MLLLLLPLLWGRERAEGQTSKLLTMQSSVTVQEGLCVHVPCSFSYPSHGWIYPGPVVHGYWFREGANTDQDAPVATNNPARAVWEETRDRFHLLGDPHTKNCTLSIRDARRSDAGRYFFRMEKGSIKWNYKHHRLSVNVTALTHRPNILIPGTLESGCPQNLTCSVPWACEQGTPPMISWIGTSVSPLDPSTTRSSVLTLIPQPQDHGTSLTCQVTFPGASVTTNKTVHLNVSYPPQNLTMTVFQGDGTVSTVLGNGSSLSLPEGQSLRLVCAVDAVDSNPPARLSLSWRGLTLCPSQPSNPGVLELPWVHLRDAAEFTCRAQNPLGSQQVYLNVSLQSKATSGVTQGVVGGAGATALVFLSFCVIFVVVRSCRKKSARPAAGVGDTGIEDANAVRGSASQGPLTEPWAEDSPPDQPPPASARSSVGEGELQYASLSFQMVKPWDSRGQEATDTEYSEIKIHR
Sequence of Protein translocase subunit SecA (Escherichia coli (strain K12)) (P10408 whole entry): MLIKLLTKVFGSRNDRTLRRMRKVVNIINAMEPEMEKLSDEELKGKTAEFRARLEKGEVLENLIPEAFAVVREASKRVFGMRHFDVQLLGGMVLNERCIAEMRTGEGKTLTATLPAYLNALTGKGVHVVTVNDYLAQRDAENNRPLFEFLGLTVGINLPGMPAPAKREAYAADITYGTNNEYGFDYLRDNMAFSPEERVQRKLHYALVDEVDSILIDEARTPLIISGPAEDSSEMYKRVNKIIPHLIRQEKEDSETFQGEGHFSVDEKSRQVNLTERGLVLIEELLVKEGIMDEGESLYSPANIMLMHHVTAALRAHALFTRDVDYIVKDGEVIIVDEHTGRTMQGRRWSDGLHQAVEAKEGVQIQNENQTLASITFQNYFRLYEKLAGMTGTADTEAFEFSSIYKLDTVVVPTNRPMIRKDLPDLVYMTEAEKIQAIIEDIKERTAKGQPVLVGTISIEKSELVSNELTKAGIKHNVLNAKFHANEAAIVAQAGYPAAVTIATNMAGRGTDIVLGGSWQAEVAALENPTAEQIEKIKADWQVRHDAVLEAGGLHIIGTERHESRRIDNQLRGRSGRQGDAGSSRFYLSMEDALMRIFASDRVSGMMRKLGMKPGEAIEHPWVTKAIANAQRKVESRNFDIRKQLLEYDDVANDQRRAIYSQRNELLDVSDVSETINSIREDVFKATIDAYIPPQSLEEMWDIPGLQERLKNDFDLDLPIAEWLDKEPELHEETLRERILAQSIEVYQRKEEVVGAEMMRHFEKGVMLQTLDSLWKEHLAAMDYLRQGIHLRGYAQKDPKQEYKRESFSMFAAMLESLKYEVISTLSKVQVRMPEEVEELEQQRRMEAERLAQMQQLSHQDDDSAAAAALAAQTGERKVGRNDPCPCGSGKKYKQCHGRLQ
Sequence of Chromo domain-containing protein 1 (Saccharomyces cerevisiae (strain ATCC 204508 / S288c) (Baker's yeast)) (P32657 whole entry, the tested form may be a part): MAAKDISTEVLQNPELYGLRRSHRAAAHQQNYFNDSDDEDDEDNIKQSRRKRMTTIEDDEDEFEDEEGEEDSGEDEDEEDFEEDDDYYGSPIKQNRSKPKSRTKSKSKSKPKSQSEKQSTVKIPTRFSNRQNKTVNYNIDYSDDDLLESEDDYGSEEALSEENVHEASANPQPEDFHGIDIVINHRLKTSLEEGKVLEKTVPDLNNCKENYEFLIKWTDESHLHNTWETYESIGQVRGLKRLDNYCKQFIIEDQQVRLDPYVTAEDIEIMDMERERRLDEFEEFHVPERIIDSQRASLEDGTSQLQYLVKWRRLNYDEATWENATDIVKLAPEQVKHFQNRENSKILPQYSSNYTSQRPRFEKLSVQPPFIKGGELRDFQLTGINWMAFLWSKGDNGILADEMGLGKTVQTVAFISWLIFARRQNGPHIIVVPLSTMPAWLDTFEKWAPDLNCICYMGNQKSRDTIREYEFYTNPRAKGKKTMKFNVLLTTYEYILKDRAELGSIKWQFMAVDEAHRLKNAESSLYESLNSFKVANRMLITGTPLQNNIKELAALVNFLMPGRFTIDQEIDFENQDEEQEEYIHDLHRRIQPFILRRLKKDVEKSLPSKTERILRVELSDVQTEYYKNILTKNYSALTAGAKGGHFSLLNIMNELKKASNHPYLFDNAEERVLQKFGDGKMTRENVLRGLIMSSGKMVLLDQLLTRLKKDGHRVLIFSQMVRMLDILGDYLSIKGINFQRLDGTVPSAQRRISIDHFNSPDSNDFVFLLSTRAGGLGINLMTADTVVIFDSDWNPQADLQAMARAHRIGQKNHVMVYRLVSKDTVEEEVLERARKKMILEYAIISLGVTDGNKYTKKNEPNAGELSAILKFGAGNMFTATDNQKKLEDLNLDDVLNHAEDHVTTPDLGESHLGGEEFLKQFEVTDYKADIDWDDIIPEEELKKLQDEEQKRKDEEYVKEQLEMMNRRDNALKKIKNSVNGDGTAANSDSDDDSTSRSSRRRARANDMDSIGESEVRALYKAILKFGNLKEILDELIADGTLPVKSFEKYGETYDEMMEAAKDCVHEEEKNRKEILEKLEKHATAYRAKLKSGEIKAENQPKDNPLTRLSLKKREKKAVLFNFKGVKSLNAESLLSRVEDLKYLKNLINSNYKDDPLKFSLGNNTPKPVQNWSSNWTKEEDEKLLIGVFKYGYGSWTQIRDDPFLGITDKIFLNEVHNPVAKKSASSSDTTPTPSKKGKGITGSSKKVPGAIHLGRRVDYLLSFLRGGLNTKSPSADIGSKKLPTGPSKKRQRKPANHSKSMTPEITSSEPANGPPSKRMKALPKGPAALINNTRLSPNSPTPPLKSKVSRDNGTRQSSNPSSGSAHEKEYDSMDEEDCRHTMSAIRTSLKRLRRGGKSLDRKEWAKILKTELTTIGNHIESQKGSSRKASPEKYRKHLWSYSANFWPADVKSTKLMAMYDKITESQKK

`O=C(NCC1CCOC1)c1csc(-c2cccc(Cl)c2)n1` (stereo not drawn): the Percent Effect in assay [1] was -3.12%; in assay [2], 10.4%; in assay [3] it was 3.54%; in assay [4] it was -3.81%; in the assay on Trypanosoma cruzi, -5.24%; in [5] it was 0.712%. The Percent Effect was 8.62% in assay [6]; 25.1% in the assay listed under Homo sapiens; 1.94% in [7]; 14.6% in assay [8]; -5.77% in assay [9].

For `Cc1nc(CN2CCC(N(C)Cc3noc(C(C)C)n3)C2)cs1` (stereo not drawn), the Percent Effect in assay [1] is 1.43%; in assay [2] it was -24.7%; in assay [3], -8.83%; in [4], 5.3%; with Trypanosoma cruzi it was -5.68%; in [5], -4.54%. Besides, the Percent Effect in assay [6] was 19%; in the assay listed under Homo sapiens, 26%; in [7], 4.3%; in assay [8], 2.5%; in assay [9], -4.7%.

For `CCc1cc(NCc2ccccc2CN2CCCC2)n2ncnc2n1`, the Percent Effect in assay [1] was -5.91%; in [2] it was 0%; in assay [3], -0.284%; in assay [4], -9.79%; with Trypanosoma cruzi it was -4.38%; in [5], 5.92%. The Percent Effect in assay [6] was 17.4%; in the assay listed under Homo sapiens, -22.7%; in assay [7], 3.19%; in assay [8] it was -2.6%; in assay [9] it was -5.77%.

Regarding `CCn1cc(CN(C)S(=O)(=O)c2ccc(NC(C)=O)cc2)cn1`, the Percent Effect is 2.78% in assay [1]; 14.7% in assay [2]; 5.54% in [3]; -0.366% in assay [4]; -2.95% with Trypanosoma cruzi; -15% in assay [5]. The Percent Effect in assay [6] was 7.39%; in the assay listed under Homo sapiens it was 18%; in assay [7], 1.06%; in assay [8], 7.69%; in [9] it was -7.39%.

`COCCC(=O)Nc1ccnc(Oc2ccccc2)c1`: the Percent Effect in assay [1] was 2.99%; in [2], -5.26%; in assay [3], 0.138%; in [4], -14%; in the assay with Trypanosoma cruzi, -6.91%; in assay [5], 7.1%. Moreover, the Percent Effect in assay [6] is 15.4%; in the assay filed under Homo sapiens, 19.5%; in [7], 1.06%; in assay [8], 7.79%; in [9] it was -6.2%.

Take `Cc1cc(NC(=O)CN(C)C2CCCN(c3cccnn3)C2)n(C)n1` (stereo not drawn): the Percent Effect in assay [1] is -4.44%; in assay [2], 7.89%; in assay [3] it was -28.4%; in assay [4], 2.85%; in the assay on Trypanosoma cruzi, 12.2%; in [5], -1.8%. The Percent Effect in assay [6] was 10.6%; in the assay listed under Homo sapiens it was -5.3%; in assay [7] it was 4.43%; in [8], 13.6%; in assay [9], 6.51%.

On to `CC(=O)N1CC(=O)N(c2cnn(C)c2)CC12CCN(Cc1ccsc1)C2` (stereo not drawn), for which the Percent Effect is -5.9% in assay [1]; 2.7% in [2]; -4.89% in assay [3]; 3.54% in [4]; -6.05% in the assay with Trypanosoma cruzi; -1.25% in [5]. In addition, the Percent Effect in [6] was 18.3%; in the assay filed under Homo sapiens, 13.5%; in assay [7] it was 3.96%; in assay [8], 3.66%; in assay [9], -3.49%.

Consider `CCN(CC)C(CNS(=O)(=O)c1ccc(C(=O)NC)cc1)c1ccco1` (stereo not drawn), for which the Percent Effect in [1] is -3.83%; in assay [2], 5.41%; in [3] it was 3.15%; in [4], -5.57%; in the assay with Trypanosoma cruzi, -5.47%; in [5], -1.67%. In addition, the Percent Effect in [6] was 18.5%; in the assay filed under Homo sapiens, 13.1%; in [7], 9.9%; in assay [8] it was 6.1%; in [9] it was 7.75%.
